Assay [1] deals with guinea pig Atrionatriuretic Peptide Receptor A (ANPA), gene 100135578. Kind of assay: NVS_GPCR_gANPA: NovaScreen (NVS) G Protein-Coupled Receptor Assay for guinea pig Atrionatriuretic Peptide Receptor A (ANPA) (AID 2283291). In a few lines: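 Displacement of specific radioligand from guinea pig cerebellum membranes was read by scintillation after 1 h. A duplicate single-point screen at 25 uM was followed by a concentration series up to 50 uM, analysed relative to DMSO.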

The target in assay [2] is human Opioid Receptor Mu (Opiate Mu), OPRM1 (gene 4988) (UniProt P35372). Nature of the assay: NVS_GPCR_hOpiate_mu: NovaScreen (NVS) G Protein-Coupled Receptor Assay for human Opioid Receptor Mu (Opiate Mu) (AID 2283290).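 Note: hits lower bound tracer signal versus DMSO meaning displacement of the ligand.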 In a few lines: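 Primary screen in duplicate at 25 uM, with actives followed in concentration series. CHO-derived receptor membranes, cell-free; bound radioligand read by scintillation counting after filtration at 2.5 h, decrease scored against DMSO.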

Assay [3] deals with rat Adrenergic, Alpha 1, Non-selective Receptor (Adra1), Adra1a (gene 29412) (UniProt P43140). Nature of the assay: NVS_GPCR_rAdra1_NonSelective: NovaScreen (NVS) G Protein-Coupled Receptor Assay for rat Adrenergic, Alpha 1, Non-selective Receptor (Adra1) (AID 2283289). The procedure:
NVS_GPCR_rAdra1_NonSelective is a biochemical, single-readout assay that uses extracted gene-proteins from Rat forebrain membranes in a tissue-based cell-free assay. Measurements were taken 1 hour after chemical dosing in a 48-well plate.NVS_GPCR_rAdra1_NonSelective is one of one assay component(s) measured or calculated from the NVS_GPCR_rAdra1_NonSelective assay. It is designed to make measurements of radioligand binding, a form of binding reporter, as detected with scintillation counting signals by Filter-based radiodetection technology.Data from the assay component NVS_GPCR_rAdra1_NonSelective was analyzed into 1 assay endpoint. This assay endpoint, NVS_GPCR_rAdra1_NonSelective, was analyzed in the positive analysis fitting direction relative to DMSO as the negative control and baseline of activity. Using a type of binding reporter, loss-of-signal activity can be used to understand changes in the binding as they relate to the gene Adra1a. Furthermore, this assay endpoint can be referred to as a primary readout, because the performed assay has only produced 1 assay endpoint. To generalize the intended target to other relatable targets, this assay endpoint is annotated to the gpcr intended target family, where the subfamily is rhodopsin-like receptor.
Binding assays used specific radioligands (tritiated, iodinated) with non-radioactive competitive displacement ligands in agonist or antagonist protocols (as indicated) and various reference compounds and inhibitors to titrate specific binding to receptors and transporters. Most enzyme assays (CYPs, kinases, phosphatases, proteases, HDACs) used recombinant protein and specific substrates (fluorescence mostly, some colorimetric and radioactive) and inhibitors, followed by a biochemical separation of substrate and product. All assays for the biochemical HTS were initially run in duplicate at a single concentration (10 uM for CYP450 assays and 25 uM for all others). […]

Assay [4] concerns the target rat Serotonin, 5-Hydroxytryptamine Receptor (5HT), Non-Selective Binding, Htr1a (gene 24473) (UniProt P19327). Nature of the assay: NVS_GPCR_r5HT_NonSelective: NovaScreen (NVS) G Protein-Coupled Receptor Assay for rat Serotonin, 5-Hydroxytryptamine Receptor (5HT), Non-Selective Binding (AID 2283295). In a few lines:
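Rat cortex membrane preparation incubated 1 h with radioligand and test chemical; bound radioactivity counted after filtration. Screening began in duplicate at 25 uM with concentration-series follow-up; fitting relative to DMSO.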

Assay [5] addresses rat Adrenergic, Alpha 1A Receptor (Adra1A), Adra1a (gene 29412) (UniProt P43140). Nature of the assay: NVS_GPCR_rAdra1A: NovaScreen (NVS) G Protein-Coupled Receptor Assay for rat Adrenergic, Alpha 1A Receptor (Adra1A) (AID 2283296). A digest of the protocol: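 Filter radiodetection after 1 h competitive binding on CEC-pretreated rat cortical membranes. Duplicate single-point screening at 25 uM; active chemicals retested across concentration series.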

Assay [6] addresses rat Adrenergic Receptor, Alpha 2 (Adra2), Non-selective Binding, Adra2a (gene 25083) (UniProt P22909). Kind of assay: NVS_GPCR_rAdra2_NonSelective: NovaScreen (NVS) G Protein-Coupled Receptor Assay for rat Adrenergic Receptor, Alpha 2 (Adra2), Non-selective Binding (AID 2283299). In a few lines:
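Filter-based scintillation counting of radioligand binding to rat cortical membrane receptors, measured 1.25 hours post-dosing; loss of signal versus DMSO indicates displacement. Initial single-concentration duplicate at 25 uM, then concentration series.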

In assay [7] the target is guinea pig Serotonin, 5-Hydroxytryptamine Receptor 4 (5HT4), HTR4 (gene 100135548) (UniProt O70528). Kind of assay: NVS_GPCR_g5HT4: NovaScreen (NVS) G Protein-Coupled Receptor Assay for guinea pig Serotonin, 5-Hydroxytryptamine Receptor 4 (5HT4) (AID 2283294). In a few lines: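 Compounds first screened in duplicate at 25 uM, actives followed up in concentration series. Binding measured as displacement of specific radioligand from guinea pig striatal membranes, 1 h, filter-based scintillation read-out versus DMSO baseline.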

Assay [8] has as its system rat Adrenergic, Alpha 1B Receptor (Adra1B), gene 24173. Kind of assay: NVS_GPCR_rAdra1B: NovaScreen (NVS) G Protein-Coupled Receptor Assay for rat Adrenergic, Alpha 1B Receptor (Adra1B) (AID 2283297). A digest of the protocol:
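Filter-binding radioligand competition on membranes from rat liver, read after 1 h by scintillation counting. Single-concentration duplicate screen at 25 uM, followed by concentration-response on actives, normalised to DMSO.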

For assay [9], the target named is rat Adrenergic Receptor, Beta (Adrb), Non-selective Binding, Adrb1 (gene 24925) (UniProt P18090). Kind of assay: NVS_GPCR_rAdrb_NonSelective: NovaScreen (NVS) G Protein-Coupled Receptor Assay for rat Adrenergic Receptor, Beta (Adrb), Non-selective Binding (AID 2283298). A digest of the protocol:
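Rat cortical membranes incubated 1 h with beta-adrenergic radioligand and test chemical; bound ligand measured by filtration and scintillation counting. Screen at 25 uM duplicate, then concentration series with 50 uM maximum; loss of signal versus DMSO.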

For assay [10], the target named is guinea pig Bradykinin Receptor B2 (BK2), BDKRB2 (gene 100135486) (UniProt O70526). Nature of the assay: NVS_GPCR_gBK2: NovaScreen (NVS) G Protein-Coupled Receptor Assay for guinea pig Bradykinin Receptor B2 (BK2) (AID 2283292). In a few lines:
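Guinea pig ileum membrane preparation incubated 1 h with radioligand and test chemical; bound counts measured after filtration. Primary duplicate screening at 25 uM, then singleton concentration series with a 50 uM top dose; DMSO as baseline.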

Records with an inconclusive call do not appear. The source made the active and inactive calls. Rule for the calls: active = hit-call score of the fitted dose curve at least 0.9, where 1 is the maximum; inconclusive = response in the unintended direction; inactive = score below 0.9.

The record followed here is PubChem BioAssay (EPA / NIEHS).

Sequence of rat Serotonin, 5-Hydroxytryptamine Receptor (5HT), Non-Selective Binding, Htr1a (gene 24473) (P19327 whole entry, looked up): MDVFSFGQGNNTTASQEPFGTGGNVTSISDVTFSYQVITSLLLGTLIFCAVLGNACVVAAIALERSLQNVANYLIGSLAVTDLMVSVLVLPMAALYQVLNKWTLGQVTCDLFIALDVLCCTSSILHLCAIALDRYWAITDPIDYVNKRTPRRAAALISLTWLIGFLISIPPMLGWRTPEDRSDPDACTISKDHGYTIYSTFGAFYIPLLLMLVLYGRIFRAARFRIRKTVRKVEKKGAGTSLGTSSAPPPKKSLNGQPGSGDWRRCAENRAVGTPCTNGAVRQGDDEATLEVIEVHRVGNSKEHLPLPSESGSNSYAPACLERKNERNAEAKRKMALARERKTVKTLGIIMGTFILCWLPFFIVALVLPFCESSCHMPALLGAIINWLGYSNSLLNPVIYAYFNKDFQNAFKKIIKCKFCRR
Sequence of rat Adrenergic Receptor, Alpha 2 (Adra2), Non-selective Binding, Adra2a (gene 25083) (P22909 whole entry, looked up): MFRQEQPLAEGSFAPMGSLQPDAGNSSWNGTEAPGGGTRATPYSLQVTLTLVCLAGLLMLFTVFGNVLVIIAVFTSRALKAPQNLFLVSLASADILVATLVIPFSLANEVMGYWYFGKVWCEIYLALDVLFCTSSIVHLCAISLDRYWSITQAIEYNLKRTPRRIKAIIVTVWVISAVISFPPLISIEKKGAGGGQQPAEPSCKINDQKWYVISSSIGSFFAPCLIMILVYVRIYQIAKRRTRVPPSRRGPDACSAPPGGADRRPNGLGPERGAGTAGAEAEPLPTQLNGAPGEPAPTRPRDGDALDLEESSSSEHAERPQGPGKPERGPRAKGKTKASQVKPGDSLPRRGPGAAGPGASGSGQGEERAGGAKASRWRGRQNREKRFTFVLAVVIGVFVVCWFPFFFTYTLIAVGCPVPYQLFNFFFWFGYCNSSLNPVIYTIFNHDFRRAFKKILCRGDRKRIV
Sequence of rat Adrenergic, Alpha 1A Receptor (Adra1A), Adra1a (gene 29412) (P43140 whole entry, looked up): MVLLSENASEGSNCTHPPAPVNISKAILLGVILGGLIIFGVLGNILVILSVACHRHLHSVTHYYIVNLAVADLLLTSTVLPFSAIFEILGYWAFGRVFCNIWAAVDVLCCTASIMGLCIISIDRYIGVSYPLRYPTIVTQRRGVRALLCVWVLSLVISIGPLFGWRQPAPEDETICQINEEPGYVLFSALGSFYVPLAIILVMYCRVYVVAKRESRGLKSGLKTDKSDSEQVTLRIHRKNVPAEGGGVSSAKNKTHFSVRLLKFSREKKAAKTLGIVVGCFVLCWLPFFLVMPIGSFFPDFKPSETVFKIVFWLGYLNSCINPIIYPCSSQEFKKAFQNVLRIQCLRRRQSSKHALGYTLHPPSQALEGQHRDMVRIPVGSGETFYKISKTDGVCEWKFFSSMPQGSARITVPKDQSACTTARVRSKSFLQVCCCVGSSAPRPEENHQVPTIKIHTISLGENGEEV
Sequence of rat Adrenergic, Alpha 1, Non-selective Receptor (Adra1), Adra1a (gene 29412) (P43140 whole entry, looked up): as above
Sequence of human Opioid Receptor Mu (Opiate Mu), OPRM1 (gene 4988) (P35372 whole entry, looked up): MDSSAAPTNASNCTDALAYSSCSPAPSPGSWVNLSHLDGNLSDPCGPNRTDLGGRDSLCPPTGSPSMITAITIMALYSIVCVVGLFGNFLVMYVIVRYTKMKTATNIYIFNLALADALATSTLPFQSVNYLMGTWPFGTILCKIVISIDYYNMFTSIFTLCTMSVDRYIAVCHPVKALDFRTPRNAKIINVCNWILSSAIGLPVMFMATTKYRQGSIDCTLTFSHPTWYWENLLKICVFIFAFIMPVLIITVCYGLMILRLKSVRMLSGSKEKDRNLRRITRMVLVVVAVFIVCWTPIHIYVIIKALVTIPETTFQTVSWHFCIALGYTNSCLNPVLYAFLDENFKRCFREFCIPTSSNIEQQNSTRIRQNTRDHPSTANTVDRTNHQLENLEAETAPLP
Sequence of rat Adrenergic Receptor, Beta (Adrb), Non-selective Binding, Adrb1 (gene 24925) (P18090 whole entry, looked up): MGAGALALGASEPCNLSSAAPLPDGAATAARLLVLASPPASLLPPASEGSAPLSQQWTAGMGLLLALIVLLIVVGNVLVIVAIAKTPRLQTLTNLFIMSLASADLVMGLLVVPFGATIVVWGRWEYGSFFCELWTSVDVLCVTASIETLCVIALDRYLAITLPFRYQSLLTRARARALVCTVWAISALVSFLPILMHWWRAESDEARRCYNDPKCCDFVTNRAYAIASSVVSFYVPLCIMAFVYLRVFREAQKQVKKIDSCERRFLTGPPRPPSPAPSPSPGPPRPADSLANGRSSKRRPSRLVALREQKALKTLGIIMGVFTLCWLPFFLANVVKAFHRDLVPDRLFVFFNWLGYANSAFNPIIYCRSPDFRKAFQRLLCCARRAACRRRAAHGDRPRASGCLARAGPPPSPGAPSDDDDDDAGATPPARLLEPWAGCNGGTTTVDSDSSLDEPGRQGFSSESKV
Sequence of guinea pig Bradykinin Receptor B2 (BK2), BDKRB2 (gene 100135486) (O70526 whole entry, looked up): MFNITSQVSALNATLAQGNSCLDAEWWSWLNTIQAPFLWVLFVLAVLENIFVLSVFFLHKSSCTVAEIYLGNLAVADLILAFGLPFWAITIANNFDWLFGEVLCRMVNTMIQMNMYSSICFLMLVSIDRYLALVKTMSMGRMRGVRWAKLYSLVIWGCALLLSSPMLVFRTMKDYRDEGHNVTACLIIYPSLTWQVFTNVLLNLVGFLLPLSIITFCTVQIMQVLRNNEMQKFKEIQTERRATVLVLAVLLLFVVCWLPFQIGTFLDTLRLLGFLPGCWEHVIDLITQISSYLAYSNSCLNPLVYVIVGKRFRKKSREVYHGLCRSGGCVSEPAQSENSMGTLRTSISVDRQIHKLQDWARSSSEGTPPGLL
Sequence of guinea pig Serotonin, 5-Hydroxytryptamine Receptor 4 (5HT4), HTR4 (gene 100135548) (O70528 whole entry, looked up): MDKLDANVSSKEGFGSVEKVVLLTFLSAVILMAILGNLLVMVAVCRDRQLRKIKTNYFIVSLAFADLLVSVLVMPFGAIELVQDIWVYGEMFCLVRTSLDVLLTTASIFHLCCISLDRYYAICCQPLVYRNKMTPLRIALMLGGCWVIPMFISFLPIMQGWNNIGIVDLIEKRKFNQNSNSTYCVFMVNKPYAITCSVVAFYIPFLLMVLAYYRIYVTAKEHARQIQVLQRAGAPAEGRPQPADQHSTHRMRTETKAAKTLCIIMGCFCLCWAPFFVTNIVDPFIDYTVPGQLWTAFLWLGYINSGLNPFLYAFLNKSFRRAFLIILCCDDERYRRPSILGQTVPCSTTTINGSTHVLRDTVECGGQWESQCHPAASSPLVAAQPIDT

As for `CS(=O)(=O)c1cc(C(F)(F)F)ccc1C(=O)c1cnoc1C1CC1`, the outcome in assay [1] was inactive. By AC50 is commonly meant the concentration giving half of the maximal activity seen. For `CC(C)=CC1C(C(=O)OCc2coc(Cc3ccccc3)c2)C1(C)C` (stereo not given), the AC50 in [2] was 7.58 µM (active). Regarding `Cc1ccc(N=CN(C)C=Nc2ccc(C)cc2C)c(C)c1`, the AC50 was 1.5 µM (active) in assay [3] and 0.219 µM (active) in assay [6]. The result in [4] and in [5] was inactive. For `CNC(=O)Oc1cccc2ccccc12`, in assay [5], the compound was classed as inactive.

`CCCCC(O)(Cn1cncn1)c1ccc(Cl)cc1Cl` (stereo not given): in assay [2], the AC50 was 4.96 µM (active). `COP(=S)(OC)SCn1nnc2ccccc2c1=O`: the compound was classed as inactive in assay [2].

For `Cn1c(-c2ccccc2)cc(-c2ccccc2)[n+]1C`, the concentration at half-maximal activity (AC50) in assay [3] was 5.28 µM (active); in [7], 6.94 µM (active); in assay [5] it was 7.91 µM (active); in assay [8] it was 16.5 µM (active); in [9] it was 9.62 µM (active); in [6], 3.72 µM (active). Turning to `CNC(=O)N(C)c1nnc(C(C)(C)C)s1`, the compound was called inactive in assay [1]. For `COc1cc(Cl)c(OC)cc1Cl`, the call in [8] was inactive. In the case of `COP(=O)(OC)O/C(C)=C/C(=O)N(C)C`, the call in [5] was inactive. With `O=C1C2CC=CCC2C(=O)N1SC(Cl)(Cl)Cl` (stereo not given), the AC50 in assay [2] is 9.7 µM (active).

In the case of `COC(=O)NC(=S)Nc1ccccc1NC(=S)NC(=O)OC`, the result in assay [10] was inactive. In the case of `CCNP(=S)(OC)O/C(C)=C/C(=O)OC(C)C` (stereo not given), the outcome in [9] was inactive. In the case of `CCN(CC)C(=O)C(C)Oc1cccc2ccccc12` (stereo not given), the AC50 in assay [2] was 14.8 µM (active).

For the compound `N#Cc1c[nH]cc1-c1cccc2c1OC(F)(F)O2`, the outcome in assay [4] and in assay [6] was inactive.

On to `CCOc1nc(F)cc2nc(S(=O)(=O)Nc3c(Cl)cccc3Cl)nn12`, for which, in [3], the outcome was inactive. `CC1(C)CCC(=Cc2ccc(Cl)cc2)C1(O)Cn1cncn1` (stereo not given): the compound was called inactive in assay [8]. Consider `CCSC(=O)N1CCCCCC1`, for which the compound was classed as inactive in [1].

`CCCN(CC)CC1COC2(CCC(C(C)(C)C)CC2)O1` (stereo not given): the half-maximal activity concentration (AC50) in assay [6] was 16.7 µM (active).

In the case of `COC(=O)N(C(=O)N1CO[C@@]2(C(=O)OC)Cc3cc(Cl)ccc3C2=N1)c1ccc(OC(F)(F)F)cc1`, the call in assay [4] and in assay [6] was inactive.
